Screening data from PubChem.
Rows were chosen to be rich in hits. Some 15% of all compounds tested hit in one or more screens of this group.
Sm TGR inh: blocks Schistosoma mansoni thioredoxin glutathione reductase; actives 3% (n = 360,000); purified TGR, DTNB reduction, TNB absorbance 405 nm; Potency, µM (highest dose often 114 µM), for inactives: at the highest dose activity change, negative = inhibition, actives largely listed as inhibitors; note: potency is the fitted concentration of half-maximal effect; % is set by controls: 0 for no effect and ±100 for the full control effect; nearly all actives have a fitted effect of over 60% in size
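First, TGR (20 nM dispensed) and NADPH were mixed with compound. Second, a 15 min room-temperature incubation followed. Third, further NADPH and then DTNB were added to start the reaction. Finally, TNB absorbance was monitored kinetically.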
HCMV inh: blocks human cytomegalovirus replication | activity change, negative = inhibition, % at 57.5 µM | actives 4.5% (n = 410,000) | HFF cells, HCMV-luciferase reporter, 72 h; active compounds read low; in the data active = activity change below about -60%; inconclusive = no clear call, values can overlap the other calls; inactive = above about -39%; note: % is set by controls: 0 for no effect and ±100 for the full control effect
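Cell-based, HFFs, 1000 cells/well, 16 h 37C; cpds in DMSO + HCMV-luc, MOI 1 PFU/cell; 72 h 37C; OneGlo luminescence after 5 min RT; norm. to buffer vs Salinomycin 10uM.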
SARS PLP yeast: SARS-CoV PLP inhibition in yeast; S. cerevisiae expressing SARS-CoV PLpro, growth rescue; Potency, µM (doses to about 32.9 µM), without a hit: top-dose activity, positive = growth rescue, hits mostly activators; actives 0.19% (n = 330,000); AID 485353; calls by dose curve; note: potency is the fitted concentration of half-maximal effect; 0% is about no effect; nearly all actives have a fitted effect of over 55% in size
Pf growth 48h: inhibits P. falciparum growth in the first generation, 48 h | P. falciparum luciferase growth in erythrocytes, 48 h | Potency, µM (doses to about 28.7 µM), for inactives: at the highest dose activity change, negative = inhibition, most hits filed as inhibitors | actives 5.9% (n = 310,000); note: potency is the fitted concentration of half-maximal effect; % is set by controls: 0 for no effect and ±100 for the full control effect
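First compound was added to culture medium, then infected red cells at 0.1% parasitemia and 2% hematocrit (final). After incubation at 37 C under 5% CO2, luciferase detection reagent was dispensed and light output recorded.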
Pf growth 96h: inhibits malaria parasite growth, 96 h | P. falciparum luciferase reporter growth, 96 h | Potency, µM (series often up to 28.7 µM), for inactives: top-dose activity change, negative = inhibition, most hits filed as inhibitors | actives 6.9% (n = 320,000) | AID 504834; note: potency is the fitted concentration of half-maximal effect; % is set by controls: 0 for no effect and ±100 for the full control effect
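Two-generation exposure (96 h) targets delayed-death phenotype. Reporter parasites carrying integrated firefly luciferase, in red cells at 2% hematocrit and 0.05% parasitemia final, kept at 37 C, 5% CO2; luminescence loss indicates inhibition.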
HCV inhibitor: inhibitors of hepatitis C virus infection; Huh7.5.1 HCVcc-Cre infection, luciferase reporter, 44 h; Potency, µM (highest dose often 41.8 µM), for the others: at the highest dose activity change, negative = inhibition, actives largely listed as inhibitors; actives 3.4% (n = 340,000); AID 651820; note: potency is the fitted concentration of half-maximal effect; % is set by controls: 0 for no effect and ±100 for the full control effect
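A cell-based infection assay in which seeded cells (1,000 per well) receive test compound after 4 h, are inoculated with HCVcc-Cre at approximately 0.5 moi, and are incubated 44 h before luminescence detection.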
The depositor's hits bear a star; u = inconclusive; x = no result shown; [ ] = remark or other dose. Unless noted, calls come from the whole dose curve; as a rule, active = well fitted curve in the direction sought with a large enough effect; inconclusive = small, poorly fitted or top-dose-only effect, or another doubt; inactive = no such curve, though single readings can be large; an effect the other way counts as inactive or inconclusive.

SMILES	Sm TGR inh	HCMV inh	SARS PLP yeast	Pf growth 48h	Pf growth 96h	HCV inhibitor
COCC(=O)N1CCC(Oc2ccc(C(=O)NC(C)c3nc(C)sc3C)cc2)CC1 (centres undefined)	-8%	-11	3%	13%	2%	12%
COc1ccccc1-n1c(CNc2c(C)cccc2C)nnc1SCC(=O)N1CCOCC1	-2%	22	0%	-2%	12µM*	3%
OC(CNC1CCCCC1)CN1CCN(CC(O)CNC2CCCCC2)CC1 (centres undefined)	-15%	x	3%	-2%	x	10%
Cc1cc2c3c(c1)C1(C(=O)N3C(C)(C)CC2C)C(C#N)=C(N)OC2=C1C(=O)CC(C)(C)C2 (centres undefined)	-1%	32	4%	12µM*	u	-8%
Cn1cnc(S(=O)(=O)Nc2ccccc2C(=O)NCC2CC2)c1	-2%	5	-1%	4.7µM*	39%	14%
Cc1cc(C)n2nc(SCC(=O)NC3CCCCC3)nc2n1	-6%	0	-5%	-1%	13µM*	5%
Cc1c(Cl)cccc1NC(=O)CCN1C(=O)C2CC=CCC2C1=O (centres undefined)	-30%	-26	-2%	13%	5.2µM*	x
COc1ccc(CNC(=O)CCc2c(C)nn(-c3ccc(N4CCCCC4)nn3)c2C)c(OC)c1	5%	-15	x	x	x	x
CSc1oc(-c2ccc(F)cc2)nc1S(=O)(=O)c1ccc(F)cc1	-2%	u	-7%	x	-2%	-3%
CCCCn1c(N)c(N(CC)C(=O)c2cnc(C)cn2)c(=O)[nH]c1=O	0%	-5	2%	u	13%	6%
C1CNCCNCCCNCCNC1	4%	x	3%	4%	39%	2%[8.37 µM]
COc1cc(/C=C/c2ccc3cccc(OC)c3n2)c(OC(C)=O)c([N+](=O)[O-])c1	-2%	-84*	-19%	x	u	8.9µM*
N[C@@H](Cc1cc(I)c(Oc2cc(I)c(O)c(I)c2)c(I)c1)C(=O)O	x	x	x	-23%	u	-20%
Cc1cn2c(=O)cc(COC(=O)c3cccc(NC(=O)C(C)Oc4ccccc4)c3)nc2s1 (centres undefined)	-9%	-64*	x	x	x	x
COc1ccccc1CN(C)C(=O)c1cccc(S(=O)(=O)N2CCCc3ccccc32)c1	2%	-36	-3%	7.4µM*	9.3µM*	10µM*
CCc1cc(=O)oc2c3c(cc(OCC(=O)NCCCC(=O)O)c12)OC(C)(C)CC3	12%	-7	-2%	u	u	11%
O=C(C1CCCN(S(=O)(=O)c2ccc(Br)cc2)C1)N1CCN(Cc2ccccc2)CC1 (centres undefined)	0%	-22	2%	6.6µM*	-24%	11µM*
CCc1cccc2c(=O)c(C(=O)N3CCCCCC3)c[nH]c12	3%	4	3%	4%	-6%	1%
Cc1c(C(=O)NCc2ccc3c(c2)OCO3)cccc1[N+](=O)[O-]	-1%	-38	-11%	19%	290%	9%
Cc1ccc(-c2csc3ncnc(N4CCN(C)CC4)c23)cc1C	1%	-34	-2%	u	43%	-15%
Cc1cnc(CN(C)C(=O)C2CCC(=O)N(CCc3ccc(Cl)cc3)C2)[nH]1 (centres undefined)	x	4	x	x	x	x
CCc1nc(Cl)c(C#N)c2c1CSC(C)(C)C2	-4%	36	1%	-4%	14%	-7%
O=C(N/N=C1/CCc2ccccc21)C1CC1	-2%	113	-3%	26%	55%	7%
O=C(Nc1ccc2oc(-c3ccncc3)nc2c1)c1ccc2c(c1)OCO2	0%	10	1%	3%	4%	-18%
CCCCCn1c(SCC(=O)OCC)nc2cc(C(=O)NCc3ccco3)ccc2c1=O	0%	7	2%	u	15%	u
SMILES	Sm TGR inh	HCMV inh	SARS PLP yeast	Pf growth 48h	Pf growth 96h	HCV inhibitor
COCCCn1c(SCC(=O)N2CCc3ccccc32)nnc1-c1ccco1	-22%	-17	0%	-6%	12µM*	2%
O=C(NCc1ccc2c(c1)OCO2)[C@H]1[C@H](CO)[C@H]2Cn3c(cccc3=O)[C@@H]1N2Cc1ccccc1	x	-9	x	x	x	x
c1ccc2c(c1)ncn2CCn1cnc2ccccc21	-8%[11.4 µM]	-18	-6%	x	-2%	13%
CCc1nc2ccc(C(=O)NCCCN(C)C)cn2c1N(C)CCCc1ccccc1	x	-19	x	x	x	x
Cc1ccc2onc(CNC(=O)NCc3ccc(Cl)cc3)c2c1	8%	-20	x	x	x	x
O=C(c1ccccc1)N(Cc1cccs1)C1CCS(=O)(=O)C1 (centres undefined)	-13%	46	2%	43%	0.37µM*	18%
CCCCc1c(Cc2cccc(F)c2)ncn1CCc1ccccc1OC	x	-66*	x	x	x	x
O=C(CCC(=O)N1CCOc2ccccc21)NCCc1ccccc1	-13%	27	2%	33%	15µM*	12%
CC(=O)Nc1cccc(Cn2cccn2)c1	-1%	17	1%	6%	13µM*	2%
CCOC(=O)c1c(NC(=O)c2ccc(S(=O)(=O)N3CCC(C)CC3)cc2)sc2c1CCN(C)C2	-22%	-82*	x	x	x	x
O=C(COC(=O)C1CC2C=CC1C2)NCc1ccco1 (centres undefined)	50µM*	0	-4%	-10%	-10%	8%
CN1C(=O)CCS(=O)(=O)C1c1ccc(Cl)c(Cl)c1 (centres undefined)	x	13	x	x	x	x
OC[C@@H]1CN(Cc2ccc(F)cc2)C[C@H](n2cnc3c(NCc4ccco4)ncnc32)O1	x	17	x	x	x	x
Cc1ccc2nc(/C(C#N)=C/c3ccc(O)c(O)c3)[nH]c2c1	-1%	90	11%	u	-2%	u
O=C(CN1CCc2ccccc2C1)Nc1cc(S(=O)(=O)N2CCOCC2)ccc1N1CCOCC1	-11%	-9	0%	u	13µM*	-3%
O=[N+]([O-])c1c(NCc2ccco2)ccc2nonc12	-22%	u	-1%	3%	10%	-4%
OC(CN1CCC(Cc2ccc(F)cc2)CC1)c1ccc(Cl)cc1 (centres undefined)	x	x	x	1.5µM*	2.1µM*	x
CCOC(=O)/C(=C/c1ccco1)NC(=O)c1ccc(Br)o1	18µM*	4	1%	13%	u	3%
O=C(Nc1ccccc1F)N1CCc2ccccc2C1	-1%	-5	0%	98%	u	3%
COc1ccc(CN2CCC[C@]3(N[C@H](c4ccccc4)[C@@H]4C(=O)N(C)C(=O)[C@@H]43)C2=O)cc1	x	-24	x	x	x	x
